Among the data in ChEMBL document CHEMBL1157539, “Thousands of chemical starting points for antimalarial lead identification” (Nature, 2010) are Inhibition values, retold here.

For one test, the system named is Plasmodium falciparum. The experiment in a line: GSK_TCMDC: Inhibition of Plasmodium falciparum 3D7 in whole red blood cells, using parasite LDH activity as an index of growth. Test compounds present at 2uM. The class given is functional.
For `FC(F)(F)c1cccc(CNCC2CCN(CC3CCCCC3)CC2)c1.O=C(O)C(F)(F)F`, the Inhibition is 100%.
For the compound `O=C(NC1CCN(Cc2ccccc2)CC1)c1ccc(-c2nc3cc(Cl)c(Cl)cc3[nH]2)c(F)c1`, the Inhibition is 100%.
As for `O=C(NC1CCC(N2CCC(c3nc4ccccc4s3)CC2)CC1)c1cc2ccccc2[nH]1` (stereo not given), the Inhibition is on record as 94%.
On the same count and under the same terms, under `O=C(Nc1ccc(-c2nc3ccccc3[nH]2)cc1)c1ccc(N2CCOCC2)c([N+](=O)[O-])c1` stands 100%; under `Cc1nc2nc(N)nc(N)c2c(C)c1Cc1ccccc1Br.Cl`, 92%.
For `O=C(O)C(F)(F)F.Oc1ccc(CCCNc2nc(NCc3cccc4ccccc34)nc(N3CCCNCC3)n2)cc1`, the Inhibition is 96%.
The same measure, in the same setting: the value for `Cc1cc(NC(=O)Nc2ccc(N(C)C)cc2)c2cc(Cl)ccc2n1.Cl` was 100%.
Still for that read-out and setting: the value for `CCSc1nnc(C2CCCN(CC(=O)Nc3cc(C(F)(F)F)ccc3Cl)C2)n1CC` (stereo not given) was 99%; that for `CC(C)c1cc2c(ccc3nc(N)nc(N)c32)o1` was 99%; that for `CCC(=O)N1CCc2cc(Br)cc(S(=O)(=O)N3CC(C)CC(C)C3)c21` (stereo not given) was 85%.
Still for that read-out and setting: under `CCCC(C)NC(=O)[C@H]1CNCCN1C(=O)CCCc1ccccc1.O=C(O)C(F)(F)F` (stereo not given in full) stands 96%; under `OCCOCCNCc1cccc(C#Cc2cc3ncnc(Nc4ccc(OCc5cccc(F)c5)c(Cl)c4)c3s2)n1`, 96%; under `CC(C)(C)c1ccc2[nH]c(-c3ccc(/C=C/C(=O)NCc4ccc(Cl)c(Cl)c4)cc3)nc2c1`, 97%.
The compound `Br.CC1(C)NC(N)=NC(=N)N1OCCSCCON1C(=N)N=C(N)NC1(C)C` returned an Inhibition of 95%.
Take `CS(=O)(=O)NCCCNCc1ccc(-c2ccc(-c3nc4cc(F)ccc4[nH]3)s2)cc1.O=C(O)C(F)(F)F`: the Inhibition was determined as 95%.
On the same count and under the same terms, under `COc1cc(OC)cc(-c2nn(-c3ccc([N+](=O)[O-])cc3Cl)c(=S)n2Cc2ccco2)c1` stands 100%; under `CC(C)(C)OC(=O)N(Cc1cc(-n2nnnc2C(F)(F)F)ccc1O)[C@H]1CCCN(C(=O)OC(C)(C)C)[C@H]1c1ccccc1`, 98%; under `Cc1ccc(NC(=O)c2nc(N3CCN(c4ccncc4)CC3)ccc2Cl)cc1F.O=C(O)C(F)(F)F`, 100%.
Same read-out and setting: under `CC(C)NCc1cccc(-c2cccc(-c3nc4ccccc4[nH]3)c2)c1.O=C(O)C(F)(F)F` stands 100%.
Same read-out and setting: the value for `CCCC(CNCc1ccc(Cl)c(C(F)(F)F)c1)CNc1nc2cnccc2[nH]1.Cl` (stereo not given) was 99%.
In the case of `COc1cc2ncnc(NCCc3ccccc3Cl)c2cc1OC`, the Inhibition turned out to be 88%.
In the case of `CSc1ccc(CN2CCC(NC(=O)c3ccc(-c4cccc(Cl)c4)s3)CC2)cc1.O=C(O)C(F)(F)F`, the Inhibition was 86%.
In turn, `CC(C)(C)C1CC(=O)CC2C(=O)N(c3ccc(Br)cc3)C(=O)C21` (stereo not given) gave an Inhibition of 94%.
As for `COc1cc(CNC2Cc3ccccc3C2)ccc1Oc1ccc2nc[nH]c2c1.O=C(O)C(F)(F)F`, the Inhibition is given as 98%.
`c1ccc(CN2CCC(NCc3cccc(-c4cncc5ccccc45)c3)CC2)cc1` registered an Inhibition of 92%.
Compound `COc1ccc(S(=O)(=O)NC2CCN(CCCOc3ccnc4cc(Cl)ccc34)C2)cc1OC` (stereo not given) came in with an Inhibition of 91%.
Compound `COc1cc(NC(=O)c2sc(-c3ccc(Cl)cc3)cc2NC(=O)N2CCCC2)ccc1OCCN1CCCC1` displayed an Inhibition of 100%.
On the same count and under the same terms, the value for `CCCCc1cc(N2CCC(NC(C)=O)C2)nc(Nc2ccc(C)cc2)n1` (stereo not given) was 95%; that for `CNCCCNCc1ccc(-c2ccc(F)c(Cl)c2)o1.Cl` was 100%.
Same read-out and setting: the value for `Cn1c(NCc2cc(F)cc3c2OCOC3)nc2cc(Nc3ccnc(Nc4cccc(CS(C)(=O)=O)c4)n3)ccc21` was 100%; that for `CSC1=NC(C)(C)CC2(CC(c3cccc(C)c3)c3cc(Cl)c(O)cc3O2)N1` (stereo not given) was 100%.
On the same count and under the same terms, under `CC(=O)Nc1ccc(NC(=O)c2cc(-c3ccc(C)cc3O)n[nH]2)cc1` stands 100%; under `OC1=C2C(=Nc3ccccc3SC2c2cccs2)c2ccccc21` (stereo not given), 96%; under `COc1cccc(NC(=O)NCCNc2ccnc(Nc3ccc(F)cc3)n2)c1`, 94%.
`O=C(Nc1ccc(Cl)cc1)c1ccc(CN2CCCN(Cc3cccc(O)c3)CC2)cc1.O=C(O)C(F)(F)F` registered an Inhibition of 100%.
The same measure, in the same setting: under `CCOc1ccc(Nc2nc(N)c3ccccc3n2)cc1.Cl` stands 90%.
Still for that read-out and setting: under `CCOc1cc(C(=O)NCCN(CC)c2cccc(C)c2)ccc1-c1nc2cc(Cl)ccc2[nH]1` stands 100%; under `Cl.N=C(NC1CC1)c1ccc2[nH]c(CCCCCc3nc4cc(C(=N)NC5CC5)ccc4[nH]3)nc2c1`, 89%; under `CC1CN(c2cnn(Cc3cccc(NC(=O)Nc4cccc(C(F)(F)F)c4)c3)c(=O)c2Cl)CC(C)N1.O=C(O)C(F)(F)F` (stereo not given), 96%.
The compound `C=CCn1c(C)cc(C(=O)COc2ccc(S(=O)(=O)N3CCOCC3)cc2[N+](=O)[O-])c1C` returned an Inhibition of 94%.

In the next test the test system is Plasmodium falciparum. The experiment in a line: GSK_TCMDC: Inhibition of Plasmodium falciparum Dd2 in whole red blood cells, using parasite LDH activity as an index of growth. Test compounds present at 2uM. It is filed as functional.
On to `FC(F)(F)c1cccc(CNCC2CCN(CC3CCCCC3)CC2)c1.O=C(O)C(F)(F)F`, for which the Inhibition was found to be 24%.
On to `O=C(NC1CCN(Cc2ccccc2)CC1)c1ccc(-c2nc3cc(Cl)c(Cl)cc3[nH]2)c(F)c1`, for which the Inhibition was 83%.
Same read-out and setting: under `O=C(NC1CCC(N2CCC(c3nc4ccccc4s3)CC2)CC1)c1cc2ccccc2[nH]1` (stereo not given) stands 37%; under `O=C(Nc1ccc(-c2nc3ccccc3[nH]2)cc1)c1ccc(N2CCOCC2)c([N+](=O)[O-])c1`, 28%; under `Cc1nc2nc(N)nc(N)c2c(C)c1Cc1ccccc1Br.Cl`, 2%.
`O=C(O)C(F)(F)F.Oc1ccc(CCCNc2nc(NCc3cccc4ccccc34)nc(N3CCCNCC3)n2)cc1` yielded an Inhibition of 62%.
Consider `Cc1cc(NC(=O)Nc2ccc(N(C)C)cc2)c2cc(Cl)ccc2n1.Cl`, for which the Inhibition came to 50%.
For `CCSc1nnc(C2CCCN(CC(=O)Nc3cc(C(F)(F)F)ccc3Cl)C2)n1CC` (stereo not given), the Inhibition worked out at 96%.
Same read-out and setting: the value for `CC(C)c1cc2c(ccc3nc(N)nc(N)c32)o1` was 37%; that for `CCC(=O)N1CCc2cc(Br)cc(S(=O)(=O)N3CC(C)CC(C)C3)c21` (stereo not given) was 84%; that for `CCCC(C)NC(=O)[C@H]1CNCCN1C(=O)CCCc1ccccc1.O=C(O)C(F)(F)F` (stereo not given in full) was 98%.
Compound `OCCOCCNCc1cccc(C#Cc2cc3ncnc(Nc4ccc(OCc5cccc(F)c5)c(Cl)c4)c3s2)n1` showed an Inhibition of 46%.
The same measure, in the same setting: the value for `CC(C)(C)c1ccc2[nH]c(-c3ccc(/C=C/C(=O)NCc4ccc(Cl)c(Cl)c4)cc3)nc2c1` was 17%; that for `Br.CC1(C)NC(N)=NC(=N)N1OCCSCCON1C(=N)N=C(N)NC1(C)C` was 81%; that for `CS(=O)(=O)NCCCNCc1ccc(-c2ccc(-c3nc4cc(F)ccc4[nH]3)s2)cc1.O=C(O)C(F)(F)F` was 30%.
Same read-out and setting: under `COc1cc(OC)cc(-c2nn(-c3ccc([N+](=O)[O-])cc3Cl)c(=S)n2Cc2ccco2)c1` stands 100%; under `CC(C)(C)OC(=O)N(Cc1cc(-n2nnnc2C(F)(F)F)ccc1O)[C@H]1CCCN(C(=O)OC(C)(C)C)[C@H]1c1ccccc1`, 66%.
Same read-out and setting: under `Cc1ccc(NC(=O)c2nc(N3CCN(c4ccncc4)CC3)ccc2Cl)cc1F.O=C(O)C(F)(F)F` stands 57%; under `CC(C)NCc1cccc(-c2cccc(-c3nc4ccccc4[nH]3)c2)c1.O=C(O)C(F)(F)F`, 22%; under `CCCC(CNCc1ccc(Cl)c(C(F)(F)F)c1)CNc1nc2cnccc2[nH]1.Cl` (stereo not given), 8%.
Take `COc1cc2ncnc(NCCc3ccccc3Cl)c2cc1OC`: the Inhibition worked out at 11%.
For the compound `CSc1ccc(CN2CCC(NC(=O)c3ccc(-c4cccc(Cl)c4)s3)CC2)cc1.O=C(O)C(F)(F)F`, the Inhibition is 19%.
Still for that read-out and setting: the value for `CC(C)(C)C1CC(=O)CC2C(=O)N(c3ccc(Br)cc3)C(=O)C21` (stereo not given) was 7%; that for `COc1cc(CNC2Cc3ccccc3C2)ccc1Oc1ccc2nc[nH]c2c1.O=C(O)C(F)(F)F` was 50%; that for `c1ccc(CN2CCC(NCc3cccc(-c4cncc5ccccc45)c3)CC2)cc1` was 11%.
For `COc1ccc(S(=O)(=O)NC2CCN(CCCOc3ccnc4cc(Cl)ccc34)C2)cc1OC` (stereo not given), the Inhibition was 56%.
On the same count and under the same terms, the value for `COc1cc(NC(=O)c2sc(-c3ccc(Cl)cc3)cc2NC(=O)N2CCCC2)ccc1OCCN1CCCC1` was 61%; that for `CCCCc1cc(N2CCC(NC(C)=O)C2)nc(Nc2ccc(C)cc2)n1` (stereo not given) was 1%.
Still for that read-out and setting: the value for `CNCCCNCc1ccc(-c2ccc(F)c(Cl)c2)o1.Cl` was 12%; that for `Cn1c(NCc2cc(F)cc3c2OCOC3)nc2cc(Nc3ccnc(Nc4cccc(CS(C)(=O)=O)c4)n3)ccc21` was 100%; that for `CSC1=NC(C)(C)CC2(CC(c3cccc(C)c3)c3cc(Cl)c(O)cc3O2)N1` (stereo not given) was 73%.
`CC(=O)Nc1ccc(NC(=O)c2cc(-c3ccc(C)cc3O)n[nH]2)cc1` gave an Inhibition of 78%.
Still for that read-out and setting: under `OC1=C2C(=Nc3ccccc3SC2c2cccs2)c2ccccc21` (stereo not given) stands 93%.
`COc1cccc(NC(=O)NCCNc2ccnc(Nc3ccc(F)cc3)n2)c1` yielded an Inhibition of 1%.
For `O=C(Nc1ccc(Cl)cc1)c1ccc(CN2CCCN(Cc3cccc(O)c3)CC2)cc1.O=C(O)C(F)(F)F`, the Inhibition is 69%.
The same measure, in the same setting: the value for `CCOc1ccc(Nc2nc(N)c3ccccc3n2)cc1.Cl` was 6%.
The same measure, in the same setting: under `CCOc1cc(C(=O)NCCN(CC)c2cccc(C)c2)ccc1-c1nc2cc(Cl)ccc2[nH]1` stands 80%.
On the same count and under the same terms, the value for `Cl.N=C(NC1CC1)c1ccc2[nH]c(CCCCCc3nc4cc(C(=N)NC5CC5)ccc4[nH]3)nc2c1` was 72%; that for `CC1CN(c2cnn(Cc3cccc(NC(=O)Nc4cccc(C(F)(F)F)c4)c3)c(=O)c2Cl)CC(C)N1.O=C(O)C(F)(F)F` (stereo not given) was 74%; that for `C=CCn1c(C)cc(C(=O)COc2ccc(S(=O)(=O)N3CCOCC3)cc2[N+](=O)[O-])c1C` was 5%.

For orientation: Inhibition means the change of the read-out against control, counted positive when it falls. A higher Inhibition goes with a strong effect.
